Compound activity deposited in PubChem BioAssay by National Center for Advancing Translational Sciences (NCATS).
TRb SRC2 PPI – inhibitors of human thyroid hormone receptor beta-SRC2 interaction. P10828. TRbeta-SRC2 peptide binding, fluorescence polarization; receptor liganded with 1 µM T3. Potency, µM (top dose mostly 106 µM), without a hit: top-dose activity change, negative = inhibition, hits mostly inhibitors. 280,000 compounds, 0.065% hits. AID 1469;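 further: potency means the concentration at half of the fitted maximal effect; plate controls were bound peptide for no effect and peptide without receptor for full effect; nearly all actives have a fitted effect of over 50% in size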
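Fluorescence polarization of 20 nM Texas Red SRC2 peptide with 0.6 uM human TRb ligand-binding domain, in Tris buffer with 1uM T3 and 5% DMSO. Incubated 5 hr ambient; normalized to unbound and bound controls.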
TR SRC2 fluor cs – alters Texas Red total fluorescence, flagging assay interference; 280,000 compounds, 0.29% hits; Potency, µM (top dose mostly 106 µM), for inactives: top-dose fluorescence change, negative = quenching; TRb/SRC2 Texas Red total fluorescence interference; active means well fitted curve in either direction with a large enough effect; inconclusive means small, poorly fitted or top-dose-only effect; further: potency means the concentration at half of the fitted maximal effect; on the % scale 0 is the no-effect control and ±100 the full control effect
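Human TRβ ligand-binding domain (0.6 uM) and Texas Red SRC2 peptide (20 nM) in Tris buffer with 1 uM T3 and 5% DMSO were incubated with pinned compound for 5 hr at ambient temperature. Total fluorescence was computed as S + 2P (555/632 nm).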
Coupling enz – inhibits coupling enzyme system, counter-screen for aldolase hits; coupling enzyme system counterscreen, AmpLite Red fluorescence; activity change, negative = inhibition, % at 58.2 µM, hits read low; 290,000 compounds, 0.67% hits; in the data active means activity change below about -30%; further: on the % scale 0 is the no-effect control and ±100 the full control effect
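Compounds tested against the coupling enzymes alone at 57.5 uM final; readout was AmpLite Red fluorescence (525/598 nm) after 20 min at RT.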
TSHR antag – human thyrotropin receptor antagonism | 330,000 compounds, 0.2% hits | TSHR-expressing cells, TSH-stimulated cAMP HTRF, 2 h; hits give low values | AID 504810 | P16473 | activity change, negative = inhibition, % at 11.5 µM;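 active means activity change below a set negative limit, meaning inhibition stronger than a set level, cut at about -70% in these data; inconclusive means activity change between two set negative limits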; further: on the % scale 0 is the no-effect control and ±100 the full control effect
Target sequence (P16473 whole entry, looked up): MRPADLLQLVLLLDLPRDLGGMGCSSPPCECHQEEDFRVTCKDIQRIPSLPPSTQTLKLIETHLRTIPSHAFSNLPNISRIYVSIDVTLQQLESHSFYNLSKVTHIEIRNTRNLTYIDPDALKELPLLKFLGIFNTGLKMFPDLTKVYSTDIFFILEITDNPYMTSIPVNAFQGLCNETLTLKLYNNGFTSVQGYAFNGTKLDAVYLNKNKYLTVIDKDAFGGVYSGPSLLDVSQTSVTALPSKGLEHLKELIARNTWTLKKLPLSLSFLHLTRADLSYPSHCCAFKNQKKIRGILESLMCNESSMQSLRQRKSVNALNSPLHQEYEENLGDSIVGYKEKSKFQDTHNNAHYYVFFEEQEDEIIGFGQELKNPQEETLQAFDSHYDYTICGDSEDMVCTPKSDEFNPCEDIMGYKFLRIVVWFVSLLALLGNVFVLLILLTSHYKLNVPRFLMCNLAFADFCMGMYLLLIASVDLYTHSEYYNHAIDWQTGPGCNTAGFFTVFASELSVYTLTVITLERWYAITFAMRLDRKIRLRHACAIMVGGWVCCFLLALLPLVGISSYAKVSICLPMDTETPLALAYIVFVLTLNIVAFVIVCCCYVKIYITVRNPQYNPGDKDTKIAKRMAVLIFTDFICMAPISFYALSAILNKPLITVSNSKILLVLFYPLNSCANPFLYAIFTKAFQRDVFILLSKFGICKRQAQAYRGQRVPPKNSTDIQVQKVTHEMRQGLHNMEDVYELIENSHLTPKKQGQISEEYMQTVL
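TSHR-expressing cells were treated with compounds, then stimulated with TSH at EC80 (4nM final) for 2 hours at 37 deg C. Cellular cAMP was measured by HTRF competition between lysate cAMP and cAMP-d2 for a cryptate-labelled anti-cAMP antibody.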
NPSR antagonist – blocks cAMP signaling of the human neuropeptide S receptor; CHO-NPSR cells, cAMP TR-FRET, antagonist mode; Potency, µM (titrated, usually from 38.3 µM), for inactives: top-dose activity change, negative = inhibition, usual class: inhibitors; 220,000 compounds, 1% hits; AID 1461; further: potency means the concentration at half of the fitted maximal effect; on the % scale 0 is the no-effect control and ±100 the full control effect; nearly all actives have a fitted effect of over 50% in size
TCR act – activators of T cell receptors | 330,000 tested, under 10 active | Potency, µM (titrated, usually from 9.22 µM), for the others: at the highest dose activation of IL-2 secretion, most hits filed as activators | primary human leukocytes, anti-CD3, IL-2 HTRF, 48 h; further: % of control where 0% means no effect
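Primary human leukocytes incubated 48 hr with anti-CD3 beads plus compound, without co-stimulation. Secreted IL-2 measured by HTRF (europium cryptate/d2 anti-IL-2 pair, 320 nm excitation, 665 nm emission).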
Numbers without * were called inactive; ? = inconclusive; . = no result shown; ! = not active in a repeat; [ ] = dose if it differs, or a comment. An excerpt weighted towards active compounds, which were near 1% of everything screened. Unless noted, the call rests on the fitted dose curve; in most records, active means well fitted curve in the direction sought with a large enough effect; inconclusive means small, poorly fitted or top-dose-only effect, or another doubt; inactive means no such curve, though single readings can be large; an effect the other way counts as inactive or inconclusive.

SMILES | TRb SRC2 PPI | TR SRC2 fluor cs | Coupling enz | TSHR antag | NPSR antagonist | TCR act
COc1ccc(-c2cc(-c3ccc(OC)cc3)c(C#N)c(SC)n2)cc1 | -3% | -2% | 1 | -6 | 13µM* | -2%[46.1 µM]
CC(C)(C)CC(C)(C)NC(=S)Nc1ccc2nc(-c3ccccn3)c(-c3ccccn3)nc2c1 | -3% | 0% | -56* | 8 | -30%[46.1 µM] | 2%
O=C(NCc1cccnc1)C(=O)NCC(c1cccnc1)N1CCN(c2ccccc2F)CC1 (configuration not stated) | -24% | 100µM*[quencher] | . | . | . | .
CCCCN(CCCC)CCCCCCN(CCCC)CCCC | 0%[201 µM] | 3%[201 µM] | . | . | . | .
Cc1ccc2nsnc2c1NC(=S)NC(=O)c1ccco1 | 1% | 1% | -45* | -5 | -18% | 5%[46.1 µM]
Cn1c(SCC(=O)N/N=C/c2cccs2)nc2ccccc21 | 0% | 2% | -16 | -1 | -13%[46.1 µM] | 3%
Oc1ccc2c(c1)C1CCCC1(N1CCOCC1)O2 (configuration not stated) | -1% | -8% | -37* | 0 | -1%[46.1 µM] | -4%
CCN(CC)c1ccc(N=Cc2ccc([N+](=O)[O-])o2)cc1 | ? | 6% | -39* | -14 | -50% | 22%[46.1 µM]
CN1C(=O)/C(=C/c2ccc(OCc3ccc(F)cc3)cc2)N(C)C1=S | . | . | -3 | -10 | . | -1%
CCOC(=O)c1c(C)[nH]c(C=Nc2ccccc2)c1O | -10% | 3% | -36* | 3 | -16%[46.1 µM] | .
CCc1cccc(NC(=O)Cn2c(=O)n3nc(-c4cccc(F)c4)nc3c3ccccc32)c1 | -6% | -2% | . | . | . | .
O=C(CSc1nc(C2CC2)nc2ccccc12)N1c2ccccc2Sc2ccc(C(F)(F)F)cc21 | 3% | -2% | -1 | 3 | 7.9µM* | -3%
COc1ccc(C(=O)Nc2ccc(N3CCN(c4ccc(OC)cc4)CC3)c(C#N)c2)cc1 | 5% | -2% | 2 | -11 | 3.2µM* | -18%
CCOC(=O)N1CCN(Cc2nc(-c3cccs3)no2)CC1 | 4% | -3% | -1 | 17 | 0% | 16%
O=C(NCCCN1CCOCC1)c1ccc2c(c1)N(Cc1ccc(Cl)cc1)C(=O)c1ccccc1S2=O (configuration not stated) | . | . | -1 | -97* | . | -8%
CCCCN(CC)C(=O)c1nn(C)c2c1CSc1ccccc1-2 | 6% | -1% | . | . | . | .
CCCn1c(=O)c2sccc2n2c(CCCC(=O)Nc3cccc(CC)c3)nnc12 | 7% | -1% | . | . | . | .
O=C1CN(S(=O)(=O)c2cc(C(=O)O)ccc2Cl)c2ccccc2N1 | . | . | 3 | -76* | . | 5%
CCc1cc2c(=O)c(-c3cnn(-c4ccccc4)c3)c(C)oc2cc1OCC(=O)Nc1ccc(F)c(F)c1 | -8% | 0% | 3 | 8 | 7.9µM* | 5%[46.1 µM]
Cc1ccc2c(CC(=O)NCc3ccccc3)coc2c1C | -3% | 4% | . | . | . | .
CCn1c(/C=C/N(C(C)=O)c2ccccc2)[n+](CC)c2ccc(Cl)cc21 | -16% | -2% | 5 | 8 | 3% | -5%[46.1 µM]
CCOc1ccc(C=Nc2cccc3ncccc23)cc1 | 1% | 0% | -42* | 0 | 25% | 4%
Cc1ccc(S(=O)(=O)c2nnn3c2nc(N2CCC(C)CC2)c2cc(Cl)ccc23)cc1C | 4% | -27% | . | . | . | .
CCOc1ccc(-c2nonc2NC(=O)c2oc3ccc(F)cc3c2C)cc1 | -16% | 0.79µM*[quencher] | . | . | . | .
Cn1nnnc1SCCNCc1ccccc1OCc1ccccc1F | -4% | 10µM*[quencher] | . | . | . | .
SMILES | TRb SRC2 PPI | TR SRC2 fluor cs | Coupling enz | TSHR antag | NPSR antagonist | TCR act
CCc1ccc(CN(C(=O)Nc2cccc(Cl)c2)c2ccccn2)cc1 | -11% | 355µM*[quencher] | . | . | . | .
Nc1ccc2nc(C(F)(F)F)[nH]c2c1 | 0% | -1% | -6 | -8 | 11% | -1%
Cc1cc2nc(SCC(=O)Nc3nonc3C)c3c(c2cc1C)CCCC3 | 0% | -7% | 0 | 49 | 7.9µM* | .
Cc1ccc(C)c(NC(=O)C(=O)NCCc2csc3nc(-c4ccccc4C)nn23)c1 | -15% | 22µM*[quencher] | . | . | . | .
CN(C)c1ccc(CC2C(=O)Nc3ccccc32)cc1 (configuration not stated) | -8% | 6% | -39* | 0 | -3% | 6%
CCc1cc[n+](-c2nc([O-])sc2C=O)cc1 | 3% | 1% | -38* | -8 | -6%[46.1 µM] | 3%
Cc1c(Cl)cccc1N1C(N)=C(C#N)C(c2cc(CN3CCOCC3)cs2)C2=C1CCCC2=O (configuration not stated) | -5% | 7% | . | . | . | .
CC1=C(C(=O)Nc2ccc(F)cc2F)C2(CCCCCC2)OC1=O | 13% | ? | . | . | . | .
CCOC(=O)c1cnn(-c2ccc(C(=O)Nc3ccc(OC(F)(F)F)cc3)cc2)c1N | -3% | 1% | . | . | . | .
COC(=O)c1ccc2c(=O)n(CCCCCC(=O)N3CCN(c4cc(Cl)ccc4C)CC3)c(=O)[nH]c2c1 | -1% | ? | . | . | . | .
C/C(Cn1nnc([N+](=O)[O-])n1)=N\NC(=O)c1ccc(C)cc1 | -6% | -4% | -38* | -3 | 22% | -2%[46.1 µM]
Cc1ccc(Cl)cc1Cl | -8%[201 µM] | -5%[201 µM] | . | . | . | .
Cc1ccc2c(c1)-c1nc(-c3ccc4c(c3)NC(=O)CO4)cc(-c3ccccc3)c1CO2 | 9% | -12% | . | . | . | .
CCOC(=O)c1c(NC(=O)Cc2coc3cc(C)cc(C)c23)sc2c1CCC2 | ? | 0.025µM*[quencher] | . | . | . | .
Cc1ccc(NC(=O)c2cc(S(=O)(=O)N3CCCCC3)c[nH]2)cc1N(C)C | 0% | 7% | . | . | . | .
Cc1ccc2c(c1)N(C(=O)N1CCC(C(=O)NCCc3ccc(Cl)cc3)CC1)CC(C)O2 (configuration not stated) | -6% | 0% | . | . | . | .
Cc1cccc(NS(=O)(=O)c2ccc3c(c2)CCN3C(=O)C2CCC2)c1 | 6% | 1% | . | . | . | .
COC(=O)CSc1ncc2c(n1)-c1ccccc1N(Cc1ccccc1C)S2(=O)=O | 5% | 0% | . | . | . | .
